Records with an inconclusive call do not appear. The source made the active and inactive calls. Unless noted, calls come from the whole dose curve; as a rule, active = well fitted curve in the direction sought with a large enough effect in the repeat runs; inconclusive = weak or mixed curves; inactive = no such curve, though single readings can be large; an effect the other way counts as inactive or inconclusive.
Key:
[1] = qHTS assay to identify small molecule agonists of the sonic hedgehog signaling (Shh) pathway (AID 1259368; calls by dose curve;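 note: NIH/3T3-derived 3T3Gli1-Luc cells carrying a stable Gli1-driven firefly luciferase reporter; series mostly up to about 92 µM; nearly all actives have a fitted effect of over 15% in size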)
How it was run: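 Cells of a mouse NIH/3T3 clone stably expressing luciferase under the Gli1 transcriptional response element are exposed to test chemicals for 24 hr at 37 C. Pathway activation is detected as a rise in luminescence.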

[2] = qHTS assay to identify small molecule antagonists of the sonic hedgehog signaling (Shh) pathway (AID 1259369; calls by dose curve; note: nearly all actives have a fitted effect of over 45% in size)
How it was run: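 Cells are plated and held 4hr at 37 C, compounds (DMSO) are pinned in, conditioned medium is added to stimulate the pathway, and after 24hr luciferase reagent is added for 30min before luminescence is read.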

[3] = qHTS assay to identify small molecule agonists of the androgen receptor (AR) signaling pathway in the presence of an antagonist - cell viability counter screen (AID 1259379);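 note: MDA-kb2 human breast cancer cells carrying an MMTV luciferase reporter; series mostly up to about 92 µM; nearly all actives have a fitted effect of over 25% in size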
How it was run: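 Cytotoxicity is assessed by CellTiter-Fluor in MDA-kb2 cells carrying an MMTV-driven luciferase reporter. Cells receive 3.0uM nilutamide plus compounds at 15 concentrations and incubate 16 hr at 37C without CO2 before fluorescence reading.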

[4] = qHTS assay to identify small molecule agonists of the estrogen receptor beta (ER-beta) signaling pathway - cell viability counter screen (AID 1259380); note: nearly all actives have a fitted effect of over 30% in size
How it was run: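 Cytotoxicity is measured in parallel with the reporter screen: after 16 hr compound exposure at 37C and a 2 hr LiveBLAzer step, CellTiter-Glo is added to the same ER-beta-UAS-bla HEK293T wells and luminescence read after 30 min.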

[5] = qHTS assay to identify small molecule antagonists of the estrogen receptor beta (ER-beta) signaling pathway - cell viability counter screen (AID 1259382);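 note: HEK293T cells carrying ER-beta-UAS-bla reporter stimulated with estradiol; series mostly up to about 92 µM; nearly all actives have a fitted effect of over 55% in size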
How it was run: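 Cytotoxicity counter screen multiplexed with the beta-lactamase antagonist assay: GripTite HEK293T ER-beta-bla cells were treated 16 hr with test chemicals in the presence of 1nM 17-beta-estradiol, and viability was measured by CellTiter-Glo.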

[6] = biological target: Estrogen receptor (Homo sapiens) (UniProt P03372); assay: qHTS assay to identify small molecule agonists of the estrogen receptor alpha (ER-alpha) signaling pathway in the presence of an antagonist (AID 1259383; calls by dose curve; note: top concentration of the series differs between compounds; nearly all actives have a fitted effect of over 15% in size)
How it was run: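 Agonist-mode confirmation in the presence of the ER antagonist ICI-182,780 at 10.0nM final. Breast-derived VM7Luc4E2 reporter cells were exposed to compounds for 22hr, and ERE-driven luciferase was quantified by luminescence.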

[7] = qHTS assay to identify small molecule agonists or antagonists of the thyroid stimulating hormone receptor (TSHR) signaling pathway - wild type cell line counter screen (AID 1259384; calls by dose curve)
How it was run: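 Wild-type Hek293 cells, 800/well, 18 h at 37C, then compound with Ro20-1724 for 30 min RT. cAMP by HTRF (cAMP-d2/anti-cAMP cryptate), 1 h RT, fluorescence read. 15 concentrations, triplicates.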

[8] = biological target: Thyrotropin receptor (Homo sapiens) (UniProt P16473); assay: qHTS assay to identify small molecule antagonists of the thyroid stimulating hormone receptor (TSHR) signaling pathway (AID 1259385; calls by dose curve; note: nearly all actives have a fitted effect of over 20% in size)
How it was run: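 TSHR-HEK293 cells (800/well) plated 18 h, then compounds with Ro20-1724 and TSH at 1.5 ng/mL final, 30 min at room temperature. cAMP quantified by HTRF (cAMP-d2/anti-cAMP-cryptate, 1 h); 15 concentrations in triplicate.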

[9] = qHTS assay to identify small molecule agonists of the estrogen receptor alpha (ER-alpha) signaling pathway in the presence of an antagonist - cell viability counter screen (AID 1259386);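 note: series mostly up to about 92 µM; cells exposed to compounds for 22 h at 37 °C before the viability read; nearly all actives have a fitted effect of over 30% in size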
How it was run: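 Cytotoxicity was measured in parallel with the ERE-luciferase agonist screen, in the same wells. The cells were VM7Luc4E2, which endogenously express ER-alpha, and treatment was with compounds plus 10.0nM ICI-182,780 for 22hr.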

[10] = biological target: Progesterone receptor (Homo sapiens) (UniProt P06401); assay: qHTS assay to identify small molecule agonists of the progesterone receptor (PR) signaling pathway (AID 1346784; calls by dose curve; note: nearly all actives have a fitted effect of over 30% in size)
How it was run: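 HEK 293T PR-UAS-bla reporter cells, 2% charcoal-stripped FBS; 6 hr settle at 37C/5% CO2, compound (DMSO) 16 hr, LiveBLAzer B/G FRET substrate 2 hr RT, fluorescence intensity read.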

[11] = biological target: Progesterone receptor (Homo sapiens) (UniProt P06401); assay: qHTS assay to identify small molecule antagonists of the progesterone receptor (PR) signaling pathway (AID 1346795; active = well fitted inhibition curve with a large enough effect in the signal ratio in the repeat runs, not every such curve was filed as active; the % refers to the signal ratio)
How it was run: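 Beta-lactamase reporter, HEK293T PR-UAS-bla line; 2% charcoal-stripped FBS; 6 hr pre-incubation, 37C/5% CO2. Compound + R5020 1 nM final, 16 hr. LiveBLAzer B/G FRET substrate, 2 hr RT; fluorescence intensity read.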

[12] = qHTS assay to identify small molecule antagonists of the progesterone receptor (PR) signaling pathway - cell viability counter screen (AID 1346798); note: series mostly up to about 92 µM; nearly all actives have a fitted effect of over 50% in size
How it was run: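 Luminescence readout (CellTiter-Glo, 30 min, RT) of viability in PR-UAS-bla HEK293T cells exposed to compound and R5020 agonist for 16 hr at 37C, 5% CO2; run in the same wells as the beta-lactamase reporter read.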

[13] = qHTS assay to identify small molecule agonists of the progesterone receptor (PR) signaling pathway - cell viability counter screen (AID 1346799; calls by dose curve; note: nearly all actives have a fitted effect of over 45% in size)
How it was run: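 HEK293T PR-UAS-bla, 3,000 cells/well, 2% charcoal-stripped FBS; 6 h settle, compound 16 h at 37C/5% CO2; LiveBLAzer 2 h RT, then CellTiter-Glo 30 min RT, luminescence read.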

[14] = qHTS assay to identify small molecule antagonists of the TGF-beta/Smad signaling pathway - cell viability counter screen (AID 1346824); note: nearly all actives have a fitted effect of over 50% in size
How it was run: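 SBE-bla HEK 293T cells, incubated overnight, then compound plus 0.25 ng/mL TGF-beta1 (stock added) for 5 hr at 37 C. Viability was read in the same wells by CellTiter-Glo luminescence after 30 min at room temperature.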

[15] = qHTS assay to identify small molecule agonists of the TGF-beta/Smad signaling pathway - cell viability counter screen (AID 1346829); note: top concentration of the series differs between compounds; nearly all actives have a fitted effect of over 45% in size
How it was run: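 Compound-treated SBE-bla HEK 293T cells (5 hr, 37 C) were assessed for viability with CellTiter-Glo in parallel with the reporter read.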

[16] = qHTS assay to identify small molecule agonists of the TGF-beta/Smad signaling pathway (AID 1346859; active = well fitted activation curve with a large enough effect in the signal ratio in the repeat runs, not every such curve was filed as active; the % refers to the signal ratio; note: series mostly up to about 77 µM)
How it was run: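 Read-out: fluorescence at 460 and 530 nm (405 nm excitation) after a 2 hr room-temperature incubation with beta-lactamase FRET substrate. SBE-bla HEK 293T cells had been treated with test compounds for 5 hr at 37 C.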

[17] = biological target: Androgen receptor (Homo sapiens) (UniProt P10275); assay: qHTS assay to identify small molecule agonists of the androgen receptor (AR) signaling pathway in the presence of an antagonist (AID 1259381; calls by dose curve; note: nearly all actives have a fitted effect of over 15% in size)
How it was run: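 Agonist-mode confirmation screen: human MDA-kb2 cells stably expressing luciferase under an MMTV promoter bearing AR and GR response elements, co-treated with 3.0uM nilutamide (final). Luminescence measured after 16hr compound incubation.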

[18] = biological target: Thyrotropin-releasing hormone receptor (Homo sapiens) (UniProt P34981); assay: qHTS assay to identify small molecule antagonists of the thyrotropin-releasing hormone receptor (TRHR) signaling pathway (AID 1346877; active = well fitted inhibition curve with a large enough effect in the repeat runs, not every such curve was filed as active; note: series mostly up to about 51 µM)
How it was run: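 Antagonism is measured as suppression of the calcium response to 1 nM TRH in TRHR-HEK293 cells that have been dye-loaded for 2 h at 37 °C after overnight plating. Each compound is tested at 15 concentrations in triplicate.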

Measured: Potency

Thyrotropin-releasing hormone receptor (Homo sapiens), sequence (P34981 whole entry, looked up): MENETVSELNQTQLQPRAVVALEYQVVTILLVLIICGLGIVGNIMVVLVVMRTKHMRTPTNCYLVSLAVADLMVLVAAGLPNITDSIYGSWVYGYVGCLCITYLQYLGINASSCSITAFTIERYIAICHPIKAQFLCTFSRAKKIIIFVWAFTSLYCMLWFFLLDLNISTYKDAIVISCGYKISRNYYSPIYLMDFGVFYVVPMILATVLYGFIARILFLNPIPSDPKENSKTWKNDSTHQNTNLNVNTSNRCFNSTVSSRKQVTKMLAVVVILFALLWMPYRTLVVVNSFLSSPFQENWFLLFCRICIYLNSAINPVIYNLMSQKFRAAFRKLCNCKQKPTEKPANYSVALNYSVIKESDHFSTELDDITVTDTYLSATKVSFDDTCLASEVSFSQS
Androgen receptor (Homo sapiens), sequence (P10275 whole entry, looked up): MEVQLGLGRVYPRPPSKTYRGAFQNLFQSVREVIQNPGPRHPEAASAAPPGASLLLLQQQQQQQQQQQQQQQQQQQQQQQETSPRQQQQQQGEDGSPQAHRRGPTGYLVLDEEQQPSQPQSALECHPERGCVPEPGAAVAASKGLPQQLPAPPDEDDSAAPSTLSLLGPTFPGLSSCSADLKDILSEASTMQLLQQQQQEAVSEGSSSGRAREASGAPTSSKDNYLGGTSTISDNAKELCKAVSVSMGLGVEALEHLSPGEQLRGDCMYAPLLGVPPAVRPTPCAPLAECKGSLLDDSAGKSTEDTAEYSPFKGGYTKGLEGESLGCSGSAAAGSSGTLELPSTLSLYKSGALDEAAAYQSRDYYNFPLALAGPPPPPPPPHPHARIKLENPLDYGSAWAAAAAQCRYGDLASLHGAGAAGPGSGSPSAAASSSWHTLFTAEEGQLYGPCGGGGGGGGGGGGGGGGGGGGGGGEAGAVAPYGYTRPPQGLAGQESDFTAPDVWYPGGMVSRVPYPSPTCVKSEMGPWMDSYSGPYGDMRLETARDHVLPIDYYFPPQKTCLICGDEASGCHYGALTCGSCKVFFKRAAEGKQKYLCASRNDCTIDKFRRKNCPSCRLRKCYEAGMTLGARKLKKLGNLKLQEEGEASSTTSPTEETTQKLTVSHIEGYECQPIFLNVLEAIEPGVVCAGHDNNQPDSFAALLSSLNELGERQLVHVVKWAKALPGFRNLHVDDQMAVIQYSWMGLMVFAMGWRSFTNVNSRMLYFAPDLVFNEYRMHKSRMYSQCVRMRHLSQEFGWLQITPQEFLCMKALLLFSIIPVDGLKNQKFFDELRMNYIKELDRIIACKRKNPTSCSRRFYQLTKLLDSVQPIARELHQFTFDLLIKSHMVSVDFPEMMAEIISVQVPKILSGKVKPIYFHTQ
Progesterone receptor (Homo sapiens), sequence (P06401 whole entry, looked up): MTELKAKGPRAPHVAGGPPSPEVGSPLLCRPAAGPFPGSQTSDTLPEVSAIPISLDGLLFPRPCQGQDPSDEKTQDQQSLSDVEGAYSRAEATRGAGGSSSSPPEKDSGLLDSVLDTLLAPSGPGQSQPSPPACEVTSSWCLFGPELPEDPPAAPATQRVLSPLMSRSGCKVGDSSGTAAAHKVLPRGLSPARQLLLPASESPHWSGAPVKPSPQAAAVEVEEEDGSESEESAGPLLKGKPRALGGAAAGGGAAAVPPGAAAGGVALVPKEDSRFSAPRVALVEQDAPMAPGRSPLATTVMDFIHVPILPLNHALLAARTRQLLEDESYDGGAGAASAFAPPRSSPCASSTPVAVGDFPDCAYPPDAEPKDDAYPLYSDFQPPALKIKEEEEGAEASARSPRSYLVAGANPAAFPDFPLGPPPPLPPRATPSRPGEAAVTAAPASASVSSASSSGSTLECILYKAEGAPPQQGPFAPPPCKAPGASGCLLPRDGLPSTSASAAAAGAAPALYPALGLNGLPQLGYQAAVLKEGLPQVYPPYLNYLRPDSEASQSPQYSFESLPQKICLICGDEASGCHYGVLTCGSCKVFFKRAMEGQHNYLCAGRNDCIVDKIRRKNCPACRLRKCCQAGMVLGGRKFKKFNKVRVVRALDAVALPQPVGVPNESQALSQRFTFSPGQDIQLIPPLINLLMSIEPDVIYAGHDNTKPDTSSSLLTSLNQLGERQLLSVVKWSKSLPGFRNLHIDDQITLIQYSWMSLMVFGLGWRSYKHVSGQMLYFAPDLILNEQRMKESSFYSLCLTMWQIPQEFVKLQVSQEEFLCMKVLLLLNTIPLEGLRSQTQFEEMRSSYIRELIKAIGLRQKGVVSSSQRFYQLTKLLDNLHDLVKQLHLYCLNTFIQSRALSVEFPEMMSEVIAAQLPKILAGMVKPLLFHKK
Thyrotropin receptor (Homo sapiens), sequence (P16473 whole entry, looked up): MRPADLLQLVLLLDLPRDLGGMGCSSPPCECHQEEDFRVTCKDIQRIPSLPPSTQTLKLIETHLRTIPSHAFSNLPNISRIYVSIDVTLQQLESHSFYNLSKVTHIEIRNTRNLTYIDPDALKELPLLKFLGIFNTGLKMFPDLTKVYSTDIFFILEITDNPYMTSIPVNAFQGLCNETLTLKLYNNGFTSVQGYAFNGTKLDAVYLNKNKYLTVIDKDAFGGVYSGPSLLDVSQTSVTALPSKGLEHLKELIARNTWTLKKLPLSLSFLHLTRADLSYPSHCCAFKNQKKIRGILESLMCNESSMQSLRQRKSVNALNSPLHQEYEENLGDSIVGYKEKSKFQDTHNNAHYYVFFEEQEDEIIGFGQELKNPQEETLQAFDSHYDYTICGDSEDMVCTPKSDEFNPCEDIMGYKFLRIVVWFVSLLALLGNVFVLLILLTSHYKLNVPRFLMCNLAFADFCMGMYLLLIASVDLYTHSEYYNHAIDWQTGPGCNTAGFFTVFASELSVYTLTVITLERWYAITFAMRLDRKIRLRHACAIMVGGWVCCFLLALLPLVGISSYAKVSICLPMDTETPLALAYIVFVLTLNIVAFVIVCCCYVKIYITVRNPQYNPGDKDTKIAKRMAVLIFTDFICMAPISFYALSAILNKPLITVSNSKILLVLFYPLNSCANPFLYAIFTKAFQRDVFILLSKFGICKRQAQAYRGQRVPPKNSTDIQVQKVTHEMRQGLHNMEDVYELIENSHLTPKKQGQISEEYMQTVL
Estrogen receptor (Homo sapiens), sequence (P03372 whole entry, looked up): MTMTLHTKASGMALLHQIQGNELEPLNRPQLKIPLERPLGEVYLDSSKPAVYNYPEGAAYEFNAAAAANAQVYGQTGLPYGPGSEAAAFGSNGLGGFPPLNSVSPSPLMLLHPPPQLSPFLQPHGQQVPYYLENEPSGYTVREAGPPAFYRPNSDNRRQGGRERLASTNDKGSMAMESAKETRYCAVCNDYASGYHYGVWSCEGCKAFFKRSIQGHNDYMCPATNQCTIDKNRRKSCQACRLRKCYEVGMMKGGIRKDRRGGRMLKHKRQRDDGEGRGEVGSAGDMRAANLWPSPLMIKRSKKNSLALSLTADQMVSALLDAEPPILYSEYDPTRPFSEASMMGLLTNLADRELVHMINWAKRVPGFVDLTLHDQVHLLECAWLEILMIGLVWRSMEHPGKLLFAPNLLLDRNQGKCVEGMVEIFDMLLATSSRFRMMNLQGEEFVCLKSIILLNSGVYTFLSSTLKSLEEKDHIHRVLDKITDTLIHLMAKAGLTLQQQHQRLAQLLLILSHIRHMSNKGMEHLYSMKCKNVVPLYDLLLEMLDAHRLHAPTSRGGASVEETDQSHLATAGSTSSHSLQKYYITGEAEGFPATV

O=C(NCCCN1CCOCC1)c1ccc(Cl)cc1
not listed: [17] | [18]
inactive: all other assays above

COC(=O)c1cc(S(N)(=O)=O)ccc1OC
not listed: [14] | [18]
inactive: all other assays above

CC(=O)CC(c1ccc([N+](=O)[O-])cc1)c1c(O)c2ccccc2oc1=O (centres undefined)
not listed: [8] | [17] | [18]
inactive: all other assays above

CC(C)C(=O)O
not listed: [7] | [8] | [17] | [18]
inactive: all other assays above

C[N+](C)(C)CCOC(N)=O
not listed: [6]
inactive: all other assays above

CCCCCCCC/C=C\CCCCCCCC(=O)OC
not listed: [6] | [12] | [17] | [18]
inactive: all other assays above

CCN(CC)CCNC(=O)c1ccc(NC(C)=O)cc1
not listed: [7] | [8]
inactive: all other assays above

CCC(C)(O)CCC=C(C)C (centres undefined)
not listed: [12] | [17]
inactive: all other assays above
